Experimental data published in PubChem BioAssay AID504941 (Broad Institute, 2011).
Out of some 1,200 compounds screened, about 170 (14%) were called active. The rule behind the calls is not given here. These entries were drawn from the full list. Entries with a potency or affinity are not part of this list.

Assay: E. coli Tat export inhibitors, dose response, cherry-pick, set 2, plate reader (AID 504941)
Settings: E. coli Tat transport reporter; series mostly up to 38 µM; activity change, negative = inhibition: at the top concentration

Activity change, negative = inhibition, inactive:
CC(C)(CO)[C@@H](O)C(=O)NCCC(=O)O -1.7%
COc1ccc(-c2nc(C#N)c(NCC3CCCO3)o2)cc1OC (stereo not drawn) -5.51%
CCNc1nc(OC)nc(Oc2ccc(=O)n(-c3ccccc3)n2)n1 -15.9%
CCCCN(CCCC)C(=O)c1cn(CC)c2cc(N3CCN(C)CC3)c(F)cc2c1=O 282%
CC(=O)Nc1cccc(-c2csc(Nc3cc(C)ccn3)n2)c1 -1.58%
CC(C)(C)CC(=O)Nc1ccc(Nc2ccccc2)cc1 2.82%
Nc1ccc(S(=O)(=O)N2CCCc3ccccc32)cc1 12.9%
NC(=O)c1c(NC(=O)C(=O)N2CCOCC2)sc2c1CCC2 -18.1%
NC(=O)NC(=O)CSc1nc2sc(-c3ccccc3)cc2c(=O)n1-c1ccccc1 -2.99%
CCn1c(CCn2c3ccccc3c3ccccc32)n[nH]c1=S 11.1%
CCc1ccc(NC(=O)Nc2cc(C(=O)NCC3CCCO3)ccc2N2CC3CC(C2)c2cccc(=O)n2C3)cc1 (stereo not drawn) -5.94%
CCCN=C1N(CC)C[C@@H]2[C@@H]3C(=O)N(C)C(=O)[C@@H]3[C@](Cc3ccccc3)(C(=O)OC)N12 -26.9%
CC(NC(=O)Nc1nccs1)(C(F)(F)F)C(F)(F)F 22.2%
COc1ccc(C2C(C#N)=C(N)Oc3c2sc2nc(C)cc(C)c32)cc1 (stereo not drawn) 5.99%
COc1cc2c(cc1NC(=O)COC(=O)[C@@H](NC(=O)c1ccccc1)C(C)C)oc1ccccc12 -4.47%
Cc1cccc2c1cnn2C(=O)CCC(=O)N1CC(C)CC(C)C1 (stereo not drawn) 0.91%
CC(SCC(=O)Nc1ccc(F)cc1)c1nc2ccccc2c(=O)[nH]1 (stereo not drawn) 19.5%
O=C(c1ccco1)N1CCN(C(=O)c2ccc(CS(=O)c3ccc(F)cc3)o2)CC1 (stereo not drawn) -9.83%
Cc1nn2c(COc3ccc(NC(=O)c4ccccc4Cl)cc3)nnc2c2ccccc12 11.3%
O=C(O)c1ccc(N/N=C/c2ccc(-c3ccccc3)cc2)cc1 -7.88%
COc1cccc(CN(C(=O)Cc2c[nH]c3ccccc23)C(C(=O)NC2CCCCC2)c2ccc(C)o2)c1 (stereo not drawn) 0.794%
CCc1cccc(CC)c1NC(=S)NCC(c1cccnc1)N(C)C (stereo not drawn) 23.3%
COc1ccc(-c2ccc(-c3noc(-c4ccccc4OC)n3)c(OC)n2)cc1 32.1%
N#Cc1cccc(C(=O)OCC(=O)NCc2ccco2)c1 26.4%
CCOc1ccc(NC(=O)c2ccc(NC(=O)c3cn4c5c(c(N6CCN(C)CC6)c(F)cc5c3=O)OCC4C)cc2)cc1 (stereo not drawn) 53.8%
O=C(c1ccco1)N1CCCC(c2nc3c(nnn3Cc3ccc(F)cc3)c(=O)[nH]2)C1 (stereo not drawn) -15.7%
CCOC(=O)N1CCC(N(CCN(C)C)C(=S)Nc2ccc(Oc3ccccc3)cc2)CC1 -6.93%
Cc1noc(NS(=O)(=O)c2ccc(NC(=O)c3ccoc3C)cc2)c1C 19.6%
C=CCOc1ccccc1CN1CCC(n2nccc2NC(=O)C2CC2)CC1 -53.1%
O=C(CSc1nccn1Cc1ccccc1)NC1CCCC1 1.77%
O=C(NNC(=S)Nc1cccc(Cl)c1)c1ccccc1OC(F)F 21.6%
COc1ccc(C2CC(=O)Nc3n[nH]c(-c4ccccc4)c32)cc1OC (stereo not drawn) 23.4%
CCc1ccc(N2CC(C(=O)N3CCN(c4ccccn4)CC3)CC2=O)cc1 (stereo not drawn) 23.1%
COc1ccc(-c2nnc(Nc3ccc(CC(N)=O)cc3)c3ccccc23)cc1 -7.23%
Cc1cc(C)n(CCCNC(=O)COc2ccc([N+](=O)[O-])cc2)n1 -36.6%
CCC(=O)NC(c1ccccc1Cl)c1c(O)ccc2ccccc12 (stereo not drawn) 0.404%
COc1ccccc1NS(=O)(=O)c1cc(NC(C)=O)ccc1N1CCCCC1 1.54%
CCn1c2ccc(C)cc2c2nnc(SCCN3CCOCC3)nc21 5%
COC(=O)c1ccc(NC(=O)N2CCC(O)(c3cccnc3)CC2)cc1 9.11%
Cc1ccc(/C=C2/C(=N)N3N=C(CC(=O)N4CCCC4)SC3=NC2=O)o1 15.6%
COC(=O)c1c(NC(=O)CCN2CCOCC2)sc2c1CCCC2 1.23%
COc1ccc(CCN=C(N)NS(=O)(=O)c2cccs2)cc1 -3.98%
COc1cccc(NC(=O)Nc2cnccn2)c1 -11.9%
COc1cc(SC)ccc1C(=O)OCC(=O)NC(=O)NC(C)C -25.9%
O=C(N/C(=C/c1cccc([N+](=O)[O-])c1)C(=O)N1CCOCC1)c1ccc(Br)cc1 14.1%
Cn1cccc1CNCC(O)c1ccccc1 (stereo not drawn) -0.896%
CC(Sc1nnc(-c2ccccc2F)n1C1CC1)C(=O)NCc1ccco1 (stereo not drawn) 20.6%
CC1CCN(c2ccc(C(=O)NCc3ccco3)cc2[N+](=O)[O-])CC1 24%
N#Cc1cccc(Nc2c3c(nc4ccccc24)CCCC3)c1 31%
O=S(=O)(c1cc(Cl)cc(Cl)c1O)N1CCC2(CC1)OCCO2 -7.76%
CS(=O)(=O)c1ccc(Cl)c(NC(=O)COC(=O)CCc2c[nH]c3ccccc23)c1 -2.31%
CCS(=O)(=O)c1ccc(NC(=O)c2ccccc2Cl)c(O)c1 -5.3%
Nc1ccn(CC(=O)N2CCN(c3ccccn3)CC2)c(=O)n1 8.72%
NC(=O)c1ncn([C@@H]2O[C@H](CNCc3cccn3-c3ccncc3)[C@@H](O)[C@H]2O)n1 5.2%
O=C(NCc1ccc2c(c1)OCO2)c1c(O)c2cccc3c2n(c1=O)CCC3 -10.3%
Cc1nc(NC(=O)c2ccco2)sc1-c1csc(Nc2ccc(Cl)cc2)n1 -28.1%
Cc1ccc(SCc2noc(C(=O)NC(C)C)c2C(=O)O)cc1C 22.1%
CCCCNC(=O)NNC(=O)c1ccc(F)cc1 3.97%
O=C(O)C1C(=O)NCC1c1ccccc1 (stereo not drawn) 5.39%
Cc1ccc(C(=O)N/C(=C\c2cn(S(=O)(=O)N(C)C)c3ccccc23)C(=O)NCCCN2CCOCC2)cc1 -3.49%
COc1ccc(Nc2nc(NCCO)nc(OC)n2)cc1 12.2%
CCOC(=O)CC(NC(=O)c1cccc2c1C(=O)N(Cc1cccnc1)C2)c1ccc(OCC)c(OC)c1 (stereo not drawn) 22.5%
OC1(c2ccccc2Cl)NN=C2CCCCCN21 (stereo not drawn) 2.37%
Cc1nc2ccccn2c1/C(O)=C1\C(=O)C(=O)N(CCN(C)C)C1c1ccco1 (stereo not drawn) -13.9%
COc1ccccc1N1C(=NC(=O)CCc2ccccc2)SC2CS(=O)(=O)CC21 (stereo not drawn) 1.05%
CCNc1c(NS(=O)(=O)c2ccc(OC)cc2)c(=O)oc2ccccc12 48%
COc1ccc(Cc2nnc(NS(=O)(=O)c3ccc(Cl)cc3)s2)cc1OC -17.9%
Oc1ccc(/C=N/Nc2ccccc2)cc1 6.32%
CC(=O)NS(=O)(=O)c1ccc(NC(=O)c2cc(-c3cccs3)nc3ccccc23)cc1 5.92%
CC(C)c1nnc(NC(=O)CCS(=O)(=O)Cc2ccccc2)s1 21.5%
O=C(Cn1ccc(C(F)(F)F)n1)Nc1ccc(S(=O)(=O)NCc2ccco2)cc1 11.5%
CCC(C)n1nccc1NC(=O)C(C)Cl (stereo not drawn) -9.12%
O=C(Nc1cccc(-c2nc3cccnc3s2)c1)C1c2ccccc2Oc2ccccc21 21.1%
Nc1cc(OC(=O)c2ccc(F)cc2)nn1S(=O)(=O)c1ccc(F)cc1 -2.53%
CC(C)(C)n1nnnc1C(c1cc2cc3c(cc2[nH]c1=O)OCCO3)N1CCSCC1 (stereo not drawn) 8.61%
Cc1cc(C(C#N)c2ccccc2F)n2ncnc2n1 (stereo not drawn) -3.6%
C=CCc1c(C)nc(C)nc1N/N=C/c1ccc(N(C)C)cc1 3.93%
COc1ccc(S(=O)(=O)N(C)c2ccc(C(=O)N3CCOCC3)cc2)cc1 -2.72%
CCCCOc1ccc(C2CC(=O)N(C)C2=O)cc1 (stereo not drawn) 15.5%
CC[C@H]1OC(=O)[C@H](C)[C@@H](O[C@H]2C[C@@](C)(OC)[C@@H](O)[C@H](C)O2)[C@H](C)[C@@H](O[C@@H]2O[C@H](C)C[C@H](N(C)C)[C@H]2O)[C@](C)(OC)C[C@@H](C)C(=O)[C@H](C)[C@@H](O)[C@]1(C)O 21.8%
NC(=O)c1ccccc1NC(=O)COc1ccc2c(c1)OCO2 -15.4%
CCCN(Cc1ccccc1)C(=S)Nc1ccc(SC(F)F)cc1 -28.4%
c1ccc2c(OCCCN3CCCCCC3)cccc2c1 11.3%
CC(C)(C)OC(=O)N[C@@H](Cc1ccccc1)[C@H](O)c1ccco1 -13%
C[C@H](NC(=O)c1nc[nH]c1C(=O)NCc1ccc(CNC(=O)OC(C)(C)C)cc1)c1ccccc1 -35%
Cc1ccccc1-c1nc(CN2CCC(C(=O)O)CC2)c(C)o1 -19.8%
CC(O/N=C/c1ccc(OC(F)F)cc1)C(=O)Nc1cccc(S(=O)(=O)N2CCOCC2)c1 (stereo not drawn) 10.4%
Fc1ccc(-n2c(-c3ccc4ccccc4n3)n[nH]c2=S)cc1Cl 28.2%
Nc1nc(CN2CCCCC2)cs1 18.1%
CCCn1c2c(c(=N)c3c1CCC3)CCCC2 8.27%
COc1ccc(C2OC(=O)CC2C(=O)NCc2ccc(F)cc2)cc1OC (stereo not drawn) 4.42%
Cc1ccc2oc3c(c(=O)c2c1)C(c1cccs1)N(CCCN(C)C)C3=O (stereo not drawn) -22.4%
CC(=O)N1CCN(c2cc3c(cc2F)c(=O)c(C(=O)O)cn3C2CC2)CC1 408%
CC(C)C[C@@H](CN1CCC[C@@H]1CN1C(=O)C(=O)NC[C@@H]1Cc1ccccc1)N1C[C@H](Cc2ccc(O)cc2)N(CC2CCCCC2)C(=O)C1=O -8.76%
CCCC(=O)c1c[nH]c(C(=O)N2CCOCC2)c1 -22.5%
CCC(=NCCc1ccc(OC)c(OC)c1)C1=C(O)CC(C)(C)CC1=O -14.1%
N#Cc1nc(-c2ccccc2Cl)oc1N1CCN(C(=O)c2ccco2)CC1 -6.45%
O=C(NNc1ncnc2c1cnn2-c1ccccc1)c1cccs1 2.73%
C1=C(CCNc2ncnc3c2cnn3-c2ccccc2)CCCC1 -9.98%
COc1cccc(C(=O)N(CN2CCCC2=O)c2cccc(Cl)c2)c1OC 2.99%
O=C(Nc1ccc(Cl)c(C(F)(F)F)c1)NC1CC2CCCC(C1)N2C1CC1 (stereo not drawn) 16.9%
CCOc1ncccc1C(=O)N(CC)CC(=O)Nc1ccc(NC(C)=O)cc1 9.92%
CCCCN(C)CCn1c(=S)[nH]c2ncccc2c1=O -6.89%
